TEAD-YAP block = TEAD-YAP interaction inhibition. HEK-TIYL cells, TEAD-Gal4/YAP UAS-luciferase luminescence. inhibition, % at 9.12 µM. 640,000 compounds, 1.4% hits. AID 1259422; in the data active means inhibition above about 32%
FBW7 act = human FBW7 E3 ligase activation, primary screen | Q969H0 | AlphaScreen FBW7–phospho-cyclin E peptide binding, activator screen | normalized activity (activation), % at 26.1 µM | 650,000 compounds, 0.13% hits; in the data active means normalized activity above about 1.9%;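 further: purified mutant Fbw7 with reduced substrate affinity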
GPR151 ag = human GPR151 activation. AID 1508602. Q8TDV0. activation, % at 11.2 µM. 650,000 compounds, 1% hits. PathHunter beta-arrestin GPR151 cells, luminescence; in the data active means activation above about 4.9%
Target sequence (Q8TDV0 whole entry, looked up): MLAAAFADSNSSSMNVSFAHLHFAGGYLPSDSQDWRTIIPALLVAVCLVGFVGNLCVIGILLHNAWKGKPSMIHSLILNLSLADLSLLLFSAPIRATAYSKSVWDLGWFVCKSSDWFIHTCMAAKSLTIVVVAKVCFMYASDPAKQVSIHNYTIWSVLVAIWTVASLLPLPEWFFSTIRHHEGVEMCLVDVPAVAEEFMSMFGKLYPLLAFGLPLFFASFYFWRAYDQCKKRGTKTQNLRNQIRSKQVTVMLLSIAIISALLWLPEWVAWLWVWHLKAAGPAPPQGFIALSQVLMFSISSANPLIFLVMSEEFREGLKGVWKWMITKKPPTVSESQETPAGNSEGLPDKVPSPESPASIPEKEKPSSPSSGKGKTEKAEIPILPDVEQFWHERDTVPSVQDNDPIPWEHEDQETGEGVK
MITF primary = blocks human microphthalmia-associated transcription factor; inhibition, % at 2.6 µM; AlphaScreen MITF homodimerization, bead proximity signal; O75030; 650,000 compounds, 0.91% hits; in the data active means inhibition above about 50%
Numbers stand for hits; i = inactive. In the library only some 3.4% were active in any assay of this set; here they are far more common.

SMILES | TEAD-YAP block | FBW7 act | GPR151 ag | MITF primary
O=C(c1ccc(F)cc1)N1CCCC2C=CC=CC21 (stereo unspecified) | i | i | i | i
COc1ccc(/C=N/Nc2ccc(C(=O)O)cc2)cc1Br | 45 | i | i | i
Cc1cc(C(=O)N(CCn2cccn2)c2nc3c(F)cccc3s2)on1 | i | i | i | i
c1cncc(CNc2nc(Nc3ccc(N4CCOCC4)cc3)nc3c2ncn3-c2ccsc2)c1 | 56.5 | i | i | i
CC(=O)Nc1ccc(Nc2nc(Nc3ncccn3)nc3c2ncn3-c2ccsc2)cc1 | 49.8 | i | i | i
COc1ccc(OC)c(CCNC(=O)c2cc3c(C)nc4ccccc4c3o2)c1 | 46 | i | i | i
O=C(NCC1CCC2(CCN(Cc3ccc4ncccc4c3)CC2)O1)C1CCCO1 (stereo unspecified) | i | 2.1 | i | i
COc1ccccc1C(=O)NNC(=O)c1ccccn1 | 41 | i | i | i
C#CCOc1ccc(/C=C2\SC(NC(C)=O)=NC2=O)cc1OC | i | i | i | i
Cc1ccc(-c2noc(CN(C(=O)N3CCOCC3)C(C)C)n2)cc1 | i | i | i | i
Cc1ccccc1S(=O)(=O)Nc1cc(Br)cc2cccnc12 | 36 | i | i | i
Cc1cc(C(=O)COC(=O)/C=C/c2ccc(Br)o2)c(C)n1CC1CCCO1 (stereo unspecified) | i | i | i | i
CC1=C(C(=O)Nc2ccccc2F)C(c2ccccc2Br)NC(=O)N1 (stereo unspecified) | i | i | i | i
CCN1/C(=C/c2cc[n+](C)cc2)C=Cc2cc(C)ccc21 | 81 | i | i | i
COc1ccc(-c2cc(=O)oc3c(OC)c(OC)ccc23)cc1 | 55.6 | i | i | i
COc1ccc(/C=C2\CCCC3=C2Nc2nnnn2C3c2ccc(OC)cc2)cc1 (stereo unspecified) | i | i | i | i
CN1C(=O)C(=Cc2ccco2)C(=O)N(C)C1=S | i | i | i | 71
CC(=O)c1ccc(C(=O)Nc2ccccc2-c2nc3ccccc3[nH]2)cc1 | i | i | i | i
O=C(CCc1nnc(C2CCCCC2)o1)NCc1nc2c(s1)CCCC2 | i | i | i | i
c1cncc(CNc2nc(Nc3nccc4ccccc34)nc3c2ncn3-c2ccsc2)c1 | 59 | i | i | i
O=C(Cc1ccccc1)Nc1ccc(Br)cc1 | i | i | i | i
COCCNc1nc(-c2ccccc2)nc2ccccc12 | i | i | i | i
CCOc1ccc(N2C(=O)CC(Nc3ccc(OC)cc3)C2=O)cc1 (stereo unspecified) | i | i | i | i
Nc1nc(NCCOc2ccccc2)cc(-c2csc3ccccc23)n1 | 42 | i | i | i
O=C(C1CCN(Cc2nc3ccccc3[nH]2)CC1)N1CCN(C2CCCCC2)CC1 | i | i | i | i
SMILES | TEAD-YAP block | FBW7 act | GPR151 ag | MITF primary
COc1cccc(/C=N/NC(=O)CCCCC(=O)N/N=C/c2cccc(OC)c2)c1 | 74 | i | i | i
O=C1CC(c2ccccc2)Sc2nc3ccccc3n21 (stereo unspecified) | i | i | i | i
CCOC(=O)c1c(C)[nH]c(C2=NNC(=NC)SC2)c1C | i | i | i | i
N#Cc1c(NC(=O)c2cc(Cl)ccc2[N+](=O)[O-])sc2c1CCC2 | 37.4 | i | i | i
CCN(CC)c1ccc(C2NC(=O)c3ccccc3N2)cc1 (stereo unspecified) | 79 | i | i | i
Cc1[nH]n(-c2ccccc2)c(=O)c1/C=N/NC(C)(C)C | i | i | i | i
CCN(CC)c1ccc2cc(Cl)c(=O)oc2c1 | i | i | i | i
N#Cc1ccc(Nc2nccc(-c3cncc(N4CCOCC4)c3)n2)cc1 | i | i | i | i
CCOC(=O)c1ccc(NC(=O)c2ccc3c(c2)OCCO3)cc1 | 35 | i | i | i
CCOc1cc(Br)cc(/C=N/NC(=O)c2cccnc2)c1O | 78 | i | i | 53
CCN(CC)C(=O)Sc1nc2ccccc2s1 | 43.8 | i | i | i
Cc1ccc(C(=O)N/N=C/c2ccc3c(c2)OCO3)cc1 | i | i | i | i
CSc1ccc(NC(=O)C2CC23CCN(Cc2coc4ccc(C)cc4c2=O)CC3)cc1 (stereo unspecified) | i | i | i | i
Fc1cc(-c2ccnc(Nc3ccc(N4CCOCC4)cc3)n2)cc(N2CCN(C3CC3)CC2)c1 | 47.5 | i | i | i
N#Cc1c(NC(=O)c2cccc3ccccc23)sc2c1CCCC2 | 43.0 | i | i | i
COc1ccc(C/C(N)=N\n2cnnc2)cc1 | i | i | i | i
CCN(CC)c1ccc(/C=N/NC(=O)c2nnn(-c3nonc3N)c2COC)c(O)c1 | 36.5 | i | i | i
CSc1ccc2nc(N3CCN(C(=O)CN(C)S(C)(=O)=O)CC3)sc2c1 | i | i | i | i
Cc1cc(C)nc(Nc2ccc(Oc3ccccc3)cc2)n1 | 46 | i | i | i

Assay outcomes: PubChem, The Scripps Research Institute Molecular Screening Center
